This note sets out measurements from ChEMBL document CHEMBL3433997, “St. Jude Leishmania screening dataset” (2016).

The inhibition is the relative decrease from the control value, in per cent.

SMILES strings stand for the structures. Values joined by “and” are separate entries in the source; they are usually repeats but may differ in a detail not shown here. Equal values may be shown once.

What all share (format): functional
The target of test [1] is Solute carrier family 2, facilitated glucose transporter member 1 (Homo sapiens) (UniProt P11166). Briefly: ST_JUDE_LEISH: Cytotoxicity at 2uM final concentration against transgenic Leishmania Mexicana promastigotes LmGLUT1 that are glucose transport deficient and complemented with the human glucose transporter GLUT1. Activity is measured by DNA content using SYBR green in vitro.

Test [2] deals with Hexose transporter 1 (Plasmodium falciparum) (UniProt O97467). Briefly: ST_JUDE_LEISH: Cytotoxicity at 2uM final concentration against transgenic Leishmania Mexicana promastigotes LmPfHT that are glucose transport deficient and complemented with the Plasmodium falciparum hexose transporter. Activity is measured by DNA content using SYBR green in vitro.
Test [3] has as its target Glucose transporter (Leishmania mexicana) (UniProt O61059). Nature of the test: ST_JUDE_LEISH: Cytotoxicity at 2uM final concentration against transgenic Leishmania Mexicana promastigotes LmGT2 that are glucose transport deficient and complemented with the L. Mexicana glucose transporter 2. Activity is measured by DNA content using SYBR green in vitro.

Chain of Solute carrier family 2, facilitated glucose transporter member 1 (Homo sapiens) (P11166 whole entry): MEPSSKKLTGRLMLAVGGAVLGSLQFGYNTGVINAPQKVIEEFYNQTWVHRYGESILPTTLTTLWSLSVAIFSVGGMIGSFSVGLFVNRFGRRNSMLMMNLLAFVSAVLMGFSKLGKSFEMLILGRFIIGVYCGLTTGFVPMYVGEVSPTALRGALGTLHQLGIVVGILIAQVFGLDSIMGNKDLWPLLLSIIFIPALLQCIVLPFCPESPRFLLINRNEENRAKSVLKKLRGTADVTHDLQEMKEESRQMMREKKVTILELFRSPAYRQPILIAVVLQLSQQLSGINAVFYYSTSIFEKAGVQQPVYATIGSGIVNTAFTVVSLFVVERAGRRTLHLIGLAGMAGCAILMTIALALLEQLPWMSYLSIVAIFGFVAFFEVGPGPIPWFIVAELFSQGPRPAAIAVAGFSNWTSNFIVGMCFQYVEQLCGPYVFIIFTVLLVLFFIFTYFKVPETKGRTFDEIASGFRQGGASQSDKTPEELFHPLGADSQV

Turning to `CCOC(=O)CCCN1C(=O)CN=C(c2ccccc2)c2cc(Cl)ccc21`, the inhibition in test [1] was -1.02%; in test [2], 0.13%; in test [3] it was 3.48%.
As to `O=C(c1cc(C(F)(F)F)cc(C(F)(F)F)c1)N1CCC(CCN2CCC3(CC2)C(=O)NCN3c2ccccc2)CC1Cc1ccc(Cl)c(Cl)c1` (configuration not stated), the inhibition in test [1] was determined as 6.32%; in test [2], 10.7%; in test [3], 6.06%.
With `CNCCCN(C)C(=O)Oc1c(Br)c(C)nc(C)c1-c1ccc(Oc2ccc(OC(F)(F)F)cc2)cc1`, the inhibition in test [1] is -0.18%; in test [2] it was -3.25%; in test [3], -1.27%.
On the same counts, the results for `CNCC(O)c1cc(Cl)c(Cl)cc1C` (configuration not stated) are 1.72%, 0.44% and -1.56%.
On the same counts, the results for `Cc1cc2cc(CNCCc3ccccc3Br)ccc2nc1N` are 9.09%, 1.37% and 5.36%.
Consider `Cc1ccc2[nH]cc(C3CCN(CC4CCC(NC(=O)/C=C/c5ccc(Cl)c(Cl)c5)CC4)CC3)c2c1` (configuration not stated), for which the inhibition in test [1] was 4.11% and 12%; in test [2] it was 3.18% and 11.1%; in test [3], -1.76% and 10.5%.
For `CNCCCCCCOc1ccc(CC(C)NCC(O)c2cccc(C(F)(F)F)c2)cc1` (configuration not stated), the values for the inhibition in test [1], in test [2] and in test [3] were 18.4%, 2.66% and 1.22%, respectively.
As to `CCC1(C)CC(CCNCc2ccccc2O)(c2ccc(F)cc2)CCO1` (configuration not stated), the inhibition in test [1] was 0.23%; in test [2], 1.85%; in test [3], -0.21%.
Turning to `CCOc1ccc2nccc([C@@H](O)[C@@H]3C[C@@H]4CCN3C[C@@H]4CC)c2c1`, the inhibition in test [1] is 1.23% and 2.9%; in test [2], 1.71% and 3.63%; in test [3], 3.59% and -0.94%.
With `COC(=O)/C=C/C(=O)N[C@@H]1CC[C@@]2(O)[C@H]3Cc4ccc(O)c5c4[C@@]2(CCN3CC2CC2)[C@H]1O5`, the inhibition in test [1] amounted to 4.79%; in test [2], 5.03%; in test [3], 6.57%.
On the same counts, the results for `COc1ccc(CC(C)NCC(O)c2cccc(Cl)c2)cc1C` (configuration not stated) are 7.48%, 5.85% and 7.3%.
For `CC(C)CNCc1cccc(-c2cccc(CN(C(=O)NC3CCCCC3)C3CCN(Cc4ccccc4)CC3)c2)c1` the same measures were 8.3%, 4.64% and 5.98%.
For `COCCSc1ccc(CC(C)NCC(O)c2cccc(Cl)c2)cc1` (configuration not stated) the same measures were 0.56%, 0.25% and 0.74%.
In the case of `COC(=O)c1ccc(CC(C)NCC(O)c2cc(Cl)c(N)c(Cl)c2)cc1` (configuration not stated), the inhibition in test [1] was 1.96%; in test [2] it was 2.46%; in test [3], 2.16%.
For the compound `Cc1c2ccncc2c(C)c2c1[nH]c1ccccc12`, the inhibition in test [1] came out at 17.5%; in test [2], 20.9%; in test [3], 14.7%.
On to `CC(Cc1ccc(NC(=O)CCCc2ccccc2)cc1)NCCc1cccc(Cl)c1` (configuration not stated), for which the results for the inhibition in test [1], in test [2] and in test [3] were 1.2%, 0.72% and 2.44%, respectively.
For `O=C(/C=C/c1ccc(Cl)c(Cl)c1)NCC1CCC(CN2CCC(c3c[nH]c4ccccc34)CC2)CC1` (configuration not stated) the same measures were 2.37%, -3.01% and 1.76%.
On the same counts, the results for `C1=C(c2c[nH]c3ccccc23)CCN(Cc2ccccc2)C1` are 1.51%, 0.32% and -0.23%.
For `Cn1nc(C(F)(F)F)cc1-c1ccc(C(=O)NC2CCC(CN3CCC(c4c[nH]c5ccccc45)CC3)CC2)s1` (configuration not stated) the same measures were 6.48%, 4.44% and 2.24%.
On to `O=C(/C=C/c1ccc(Cl)c(Cl)c1)NCCC1CCC(N2CCC(c3c[nH]c4ccccc34)CC2)CC1` (configuration not stated), for which the inhibition in test [1] was determined as 6.03%; in test [2] it was 7.76%; in test [3], 4.25%.
For `CC[C@H]1CN2CC[C@H]1C[C@H]2[C@H](O)c1cc(-c2ccc(F)cc2)nc2ccc(OC)cc12` the same measures were 0.09%, -0.06% and 1.25%.
For `O=P(O)(O)Oc1c(Br)cc(Br)cc1-c1cc(Br)cc(Br)c1O` the same measures were 0.02%, 1.27% and 0.55%.
For `O=C(/C=C/c1ccc(Cl)c(Cl)c1)NCC1CCCC(CN2CCC(c3c[nH]c4ccccc34)CC2)C1` (configuration not stated) the same measures were 2.54%, 3.43% and 0.26%.
Turning to `CCOC(C(=O)OCC1CCCN1C)(c1ccccc1)c1ccccc1` (configuration not stated), the inhibition in test [1] was 1.35%; in test [2] it was -0.09%; in test [3], 0.01%.
Consider `CC(=O)N(Cc1ccccc1-c1cccc(CNCCc2ccccc2)c1)C1CCN(Cc2ccccc2)CC1`, for which the inhibition in test [1] worked out at 8.96%; in test [2] it was 7.85%; in test [3] it was 7.27%.
For `S=C(Nc1ccccc1Cl)NC1CCC(CN2CCC(c3c[nH]c4ccccc34)CC2)CC1` (configuration not stated) the same measures were 5.7%, 8.06% and 3.34%.
For `O=C(/C=C/c1ccc(Cl)c(Cl)c1)NC1CCC(CN2CCC(c3c[nH]c4ccccc34)C(O)C2)CC1` (configuration not stated) the same measures were 5.68%, 3.72% and 4.19%.
On the same counts, the results for `CC[C@H]1CN2CC[C@@H]1C[C@@H]2[C@@H](O)c1cc(-c2ccc(F)cc2)nc2ccc(OC)cc12` are 4.08%, 3.07% and 5.29%.
For `CC[C@H]1CN2CC[C@H]1C[C@H]2[C@H](O)c1cc(N2CCCC(C(=O)N(CC)CC)C2)nc2ccc(OC)cc12` (some centres not stated), the inhibition in test [1] is 1.75%; in test [2] it was 2.21%; in test [3] it was 0.33%.
For `CC[C@H]1CN2CC[C@H]1C[C@H]2[C@H](O)c1cc(-c2ccccc2F)nc2ccc(OC)cc12` the same measures were 0.68%, 1.58% and 0.34%.
On the same counts, the results for `O=C(/C=C/c1ccsc1)NC1CCC(CN2CCC(c3c[nH]c4ccccc34)CC2)CC1` (configuration not stated) are 1.44%, -2.35% and -0.88%.
For `Oc1ccc2[nH]cc(C3=CCN(CCc4ccccc4)CC3)c2c1` the same measures were 15.8%, 18.1% and 13.4%.
Turning to `CC(=O)Nc1ccc(CN2CCC(N(C)c3ccc(NC(=O)c4cccc(C)c4)cc3)CC2)cc1`, the inhibition came out at 8.7% in test [1], 10.9% in test [2] and 9.57% in test [3].
For `c1ccc(C(OCCC2CCN(Cc3cccnc3)CC2)c2ccccc2)cc1` the same measures were 0.62%, 0.06% and 0.26%.
